Source: PubChem
Tb PFK inh-1: qHTS Assay to Find Inhibitors of T. brucei phosphofructokinase; ATP-dependent 6-phosphofructokinase (Trypanosoma brucei brucei), O15648; T. brucei PFK, ADP-Glo luminescence; Potency, µM (series often up to 57.5 µM), inactives show top-dose activity, negative = inhibition, most hits filed as inhibitors; hit rate 0.17% among 330,000; AID 485367, 2010;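 note: potency is the fitted concentration of half-maximal effect; 0% = uninhibited 1x PFK enzyme wells and -100% = no-enzyme wells; nearly all actives have a fitted effect of over 60% in size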
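PFK 1.25 nM, F6P 0.5 mM, ATP 0.1 mM, 0.1 M TEA pH 8.0, 5 mM MgCl2, 0.01% Tween20, 0.1% BSA; 45 min RT. ADP-Glo readout. qHTS titration up to 57 uM; curves fitted, compounds curve-classed.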
PI4K2A block: qHTS for small molecular inhibitors of PI4K2A | activity change, negative = inhibition, % at 76.9 µM | purified PI4K2A, ADP-Glo luminescence, 1 h; hits give low values | Phosphatidylinositol 4-kinase type 2-alpha (Homo sapiens), Q9BTU6 | hit rate 0.13% among 420,000 | AID 1346378, 2018; in the data active = activity change below about -50%; inconclusive = mostly about -30% to -49%;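 note: -100% = wells without enzyme as full effect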
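ADP-Glo luminescence measured ADP generated by PI4K2A enzyme (4 ug/mL before mixing) with 1.2 mM PI substrate (pre-mix) and 300 microM ATP (pre-mix). Tris pH7.5 buffer with MgCl2, Triton X-100; 1 h reaction at ambient temperature.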
Pin1 inhibitor: qHTS Assay to Find Inhibitors of Pin1 | Pin1 FP peptide displacement, HiFluor488, 10 min | Potency, µM (highest dose often 115 µM), inactives show at the top dose activity, negative = inhibition, usual class: inhibitors | hit rate 0.009% among 390,000 | AID 504891, 2011; active = well fitted inhibition curve with a large enough effect in the polarisation, with a control signal flat, not every such curve was filed as active; inconclusive = small, poorly fitted or top-dose-only effect, or effect the other way, or a change in a side signal; inactive = no such curve, though single readings can be large or run the other way; the % refers to the polarisation; note: potency is the fitted concentration of half-maximal effect; % is set by controls: 0 for no effect and ±100 for the full control effect
Target sequence (Q13526 whole entry, looked up): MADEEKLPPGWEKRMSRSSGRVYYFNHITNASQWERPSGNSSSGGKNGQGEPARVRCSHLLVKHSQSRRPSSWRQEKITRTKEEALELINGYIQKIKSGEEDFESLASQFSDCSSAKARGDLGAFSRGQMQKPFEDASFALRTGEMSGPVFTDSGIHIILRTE
PGK inhibitor: qHTS Assay to Find Inhibitors of Phosphoglycerate Kinase; Phosphoglycerate kinase, glycosomal (Trypanosoma brucei brucei), P07378; AID 602233, 2012; Potency, µM (top dose mostly 57.5 µM), inactives show at the highest dose activity change, negative = inhibition, most hits filed as inhibitors; PGK/GAPDH coupled, Kinase-Glo luminescence, 60 min; hit rate 0.043% among 380,000; note: potency is the fitted concentration of half-maximal effect; % is set by controls: 0 for no effect and ±100 for the full control effect; nearly all actives have a fitted effect of over 60% in size
Target sequence (P07378 whole entry, looked up): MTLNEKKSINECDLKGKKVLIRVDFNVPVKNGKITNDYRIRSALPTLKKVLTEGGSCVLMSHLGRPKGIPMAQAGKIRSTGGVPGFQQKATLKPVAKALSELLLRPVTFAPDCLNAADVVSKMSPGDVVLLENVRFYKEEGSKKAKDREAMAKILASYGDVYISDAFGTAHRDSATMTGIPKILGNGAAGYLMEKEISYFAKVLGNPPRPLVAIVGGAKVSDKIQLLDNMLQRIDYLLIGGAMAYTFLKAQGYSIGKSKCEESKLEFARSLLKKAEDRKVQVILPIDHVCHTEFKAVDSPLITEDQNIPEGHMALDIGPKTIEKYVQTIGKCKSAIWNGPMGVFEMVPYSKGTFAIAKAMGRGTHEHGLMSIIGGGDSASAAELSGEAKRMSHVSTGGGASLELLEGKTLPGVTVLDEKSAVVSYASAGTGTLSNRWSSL
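Recombinant glycosomal PGK reaction used 1,3-bisphosphoglycerate generated in-well by GAPDH (100nM final) in 100mM TEA pH 7.6, 5mM MgCl2, 0.01% Tween-20. After 60 minutes at room temperature, ATP was read by Kinase-Glo Plus luminescence end-point.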
PI5P4K alpha inh: qHTS for Inhibitors of phosphatidylinositol 5-phosphate 4-kinase (PI5P4K) | max response, % | hit rate 1.2% among 330,000 | AID 652105, 2013 | PI5P4Kalpha enzyme, ADP-Glo luminescence, 60 min; hits give low values | Phosphatidylinositol 5-phosphate 4-kinase type-2 alpha (Homo sapiens), P48426; active = max response of -50% or lower; inconclusive = between -30% and -50%; inactive = -30% or higher; note: value at the top dose of about 77 µM; % is set by controls: 0 for no effect and ±100 for the full control effect
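Single end-point luminescence (ADP-Glo) quantified ADP from PI5P4Kalpha turnover; ATP 5 microM final, 1 h at RT, 0.1% CHAPS and 0.28 mM EGTA in HEPES pH 7.4.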
Tb PFK KinaseGlo: Tb PFK orthogonal confirmatory assay using ATP depletion (Kinase-Glo Plus) as an alternative measure of Tb PFK activity: Hit Validation; shares compounds with Tb PFK inh-1; Tb PFK enzyme, ATP depletion, Kinase-Glo Plus luminescence; Potency, µM (series often up to 57.5 µM), for the others: at the top dose inhibition; hit rate 47% among 1,100; AID 504636, 2011; calls by dose curve; note: potency is the fitted concentration of half-maximal effect; nearly all actives have a fitted effect of over 60% in size
Tb PFK inh-2: Inhibitors of T. brucei phosphofructokinase: Hit Validation | shares compounds with Tb PFK inh-1 | purified T. brucei PFK, ADP-Glo luminescence, 45 min | Potency, µM (top dose mostly 57.5 µM), inactives show at the highest dose activity change, negative = inhibition, hits mostly inhibitors | hit rate 41% among 1,100;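 note: potency is the fitted concentration of half-maximal effect; plate controls were full PFK enzyme control for no effect and no enzyme control for full effect; nearly all actives have a fitted effect of over 60% in size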
Starred values were filed as active, the others as inactive; i = inactive; ? = inconclusive; · = no result shown. This is one part of a sample in which hits are shown more often than they occur. Unless noted, calls come from the whole dose curve; as a rule, active = well fitted curve in the direction sought with a large enough effect; inconclusive = small, poorly fitted or top-dose-only effect, or another doubt; inactive = no such curve, though single readings can be large; an effect the other way counts as inactive or inconclusive.

SMILES	Tb PFK inh-1	PI4K2A block	Pin1 inhibitor	PGK inhibitor	PI5P4K alpha inh	Tb PFK KinaseGlo	Tb PFK inh-2
CC(C)n1ncc2c(C(=O)Nc3ccc(S(N)(=O)=O)cc3)cc(C3CC3)nc21	?	7	7%	-8%	-5	-33%	?
O=C(NCCCN1CCCC1=O)c1cc(NS(=O)(=O)c2ccc(F)cc2)cc(NS(=O)(=O)c2ccc(F)cc2)c1	8.5µM*	6	0%	-5%	-6	3.8µM*	6.7µM*
CCNS(=O)(=O)c1ccc(NC(=O)Cn2cc([N+](=O)[O-])cn2)cc1	12µM*	0	1%	4%	6	12µM*	?
Cc1cc(/C=C2/C(=O)NC(=O)N(c3ccc(Br)cc3)C2=O)c(C)n1C	1%	-10	?	-1%	-15	·	·
Cn1nc(N)c2c1N=P(N1CCOCC1)(N1CCOCC1)N=C2c1ccccc1	0%	1	1%	-5%	·	·	·
O=C(c1cccs1)N1CCC(C(=O)O)(c2ccccc2)CC1	·	11	·	-7%	3	·	·
O=C1CN=C(c2ccc(Br)cc2)c2oc3ccccc3c2N1	-1%	13	13%	8%	0	·	·
CCOc1cccc(N2C(=O)/C(=C/c3ccco3)C(=O)NC2=S)c1	?	-15	-7%	?	-93*	?	?
O=C(COC(=O)Cc1ccc(Cl)c(Cl)c1)NCc1ccco1	?	0	-3%	-1%	0	13µM*	?
CSc1ccc(C(=O)C2CCCN(C)C2)cc1 (configuration not stated)	0%	1	-2%	0%	0	·	·
CN(C)c1nc(-c2ccccc2)[n+](C)s1	16%	-19	0%	-9%	?	·	·
O=C1C=C(NCc2ccc(Cl)c(Cl)c2)CC1	4.8µM*	-3	-1%	-1%	0	4.8µM*	6µM*
CC(=O)NC1=NN(C(C)=O)C(C)(c2ccccc2)S1 (configuration not stated)	?	-1	2%	-5%	·	1%	-1%
CCN1CCN(c2ccc([N+](=O)[O-])cc2C(=O)OC)CC1	7%	-5	-8%	-4%	-1	·	·
Cc1cc(NS(=O)(=O)c2ccc(NC(=O)COc3ccc(Cl)c(C)c3)cc2)no1	12µM*	-6	-2%	-8%	1	5.4µM*	13µM*
CNC(=S)N1CCN(c2ccc(Cl)c(Cl)c2)CC1	27µM*	3	-2%	i	11	13µM*	27µM*
O=C(CSc1ccc(Cl)cc1)NCc1ccco1	?	-5	-5%	-10%	-2	14%	-17%
Cc1ccc(C(=O)Nc2cccc([N+](=O)[O-])c2)cc1S(=O)(=O)Nc1cccc(C(=O)O)c1	19µM*	-4	6%	0%	9	7.6µM*	19µM*
O=C1NC(=O)[C@]2(Cc3ccccc3N3CCN(c4ccccc4)CC32)C(=O)N1Cc1ccccc1 (some centres not stated)	0%	-10	3%	-5%	?	·	·
Cc1cc(/C=C2\C(=O)NC(=O)N(c3ccc(Cl)cc3)C2=O)c(C)n1-c1cccc(C(=O)O)c1	23%	-11	1%	-10%	?	·	·
CCc1nc2ccc(Br)cc2c(=O)n1-c1ccccc1C(F)(F)F	·	5	-3%	i	0	·	·
O=[N+]([O-])[N-][n+]1cnn(Cc2ccccc2)c1	-2%	-3	4%	2%	-1	·	·
Oc1ccc(C2CNCc3sccc32)cc1O (configuration not stated)	?	-4	2%	-4%	-10	?	?
COc1ccc(CCNC(=O)c2cc3c(=O)n4cccc(C)c4nc3n(Cc3ccco3)c2=N)cc1OC	?	2	?	-7%	-4	-2%	1%
CN1CCc2cccc3c2C1Cc1ccc(O)c(O)c1-3 (configuration not stated)	4.3µM*	-2	0%	-10%	-29	19µM*	17µM*
SMILES	Tb PFK inh-1	PI4K2A block	Pin1 inhibitor	PGK inhibitor	PI5P4K alpha inh	Tb PFK KinaseGlo	Tb PFK inh-2
O=[N+]([O-])c1ccc(Sc2cccc[n+]2[O-])c2nonc12	11µM*	?	?	?	-53*	2.7µM*	9.5µM*
CCCn1c(C(=O)c2ccc(OC)cc2)nc2ccccc21	-1%	1	-14%	0%	7	·	·
C/C(=N\NC(=O)CNc1cccc(Cl)c1C)C1CC1	21µM*	1	0%	-10%	-4	?	?
O=C1C(=O)N(CCCn2ccnc2)C(c2cccc(Br)c2)/C1=C(\O)c1ccc2c(c1)OCCO2 (configuration not stated)	?	-2	2%	-5%	0	?	?
CN1C(=O)C(=Cc2ccc(N3CCOCC3)c([N+](=O)[O-])c2)C(=O)N(C)C1=O	0%	·	·	·	·	·	·
Cc1cc(C(=O)NNC(=O)Cc2ccc(Cl)c(Cl)c2)c(C)o1	27µM*	2	-4%	-1%	-5	12µM*	30µM*
O=C(NCC1=C(c2cccc3ccccc23)C[C@@H]2CC[C@H]1N2Cc1ccco1)c1ccncc1	·	4	·	-8%	-7	·	·
O=C(C(=O)N1CCOCC1)c1cn(CC(=O)N2CCc3ccccc3C2)c2ccccc12	?	0	-1%	0%	7	?	?
Cc1c(C(=O)N2CCC3(CC2)OCCO3)oc2ccc(S(=O)(=O)N3CCOCC3)cc12	-1%	-1	0%	4%	1	·	·
CN(C)C(Cc1ccccc1)C(=O)c1cccs1 (configuration not stated)	0%	·	·	·	·	·	·
O=C(O)CCc1nn2cc(-c3ccccc3)nc2[nH]c1=O	?	-7	-2%	-5%	-12	-3%	10%
Brc1ccc(CN2C3=NCCCN3c3ccccc32)cc1	?	-3	-5%	-10%	3	27µM*	?
CN1CCN(C(=S)c2ccc(Br)cc2)CC1	?	-3	0%	13%	1	12µM*	13µM*
